Screen size: about 5,500 compounds; about 2,000 (36%) were called active. Roughly 18% stayed inconclusive and do not appear here. Rule as the data show it: active = normalized growth mostly below about 0.91 (no sharp cut-off); inconclusive = no clear call, values can overlap the other calls; inactive = mostly above about 0.92. This is one part of the list.
Assay: chemical genetic growth profiling, strain panel (AID 1159580);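 also: tested at 20 µM; growth read once vehicle control cultures reached saturation at 30 °C; 1 = growth at the plate median or of vehicle wells; lower values mean less growth of the strain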
Details: growth OD

Measured: normalized growth

CC[C@@H](C(=O)C(C)[C@@H](O)[C@H](C)CCc1ccc(C)c(O)c1C(=O)O)C1OC(CC)(C2CC[C@](O)(CC)[C@H](C)O2)C[C@@H]1C (some centres undefined)
inactive: S. cerevisiae deletion strains, locus YJR043C, strain POL32, active compounds read low 1.02 | S. cerevisiae deletion strains, locus YJR066W, strain TOR1, active compounds read low 0.928 | S. cerevisiae deletion strains, locus YJR075W, strain HOC1, active compounds read low 1.01 | S. cerevisiae deletion strains, locus YKL068W, active compounds read low 1 | S. cerevisiae deletion strains, locus YKL160W, strain elf1, active compounds read low 1.05 | S. cerevisiae deletion strains, locus YKL190W, strain CNB1, active compounds read low 1 | S. cerevisiae deletion strains, locus YKR001C, strain vps1, active compounds read low 1.04 | S. cerevisiae deletion strains, locus YKR026C, strain gcn3, active compounds read low 1.07 | S. cerevisiae deletion strains, locus YKR091W, strain srl3, active compounds read low 1.07 | S. cerevisiae deletion strains, locus YLL026W, active compounds read low 1.06 | S. cerevisiae deletion strains, locus YLL041C, strain sdh2, active compounds read low 1.05 | S. cerevisiae deletion strains, locus YLR027C, strain aat2, active compounds read low 1.05 | S. cerevisiae deletion strains, locus YLR039C, strain RIC1, active compounds read low 1.26 | S. cerevisiae deletion strains, locus YLR058C, strain SHM2, active compounds read low 1.02 | S. cerevisiae deletion strains, locus YLR102C, strain apc9, active compounds read low 1.03 | S. cerevisiae deletion strains, locus YLR113W, strain HOG1, active compounds read low 0.964 | S. cerevisiae deletion strains, locus YLR221C, strain rsa3, active compounds read low 1.06 | S. cerevisiae deletion strains, locus YLR258W, strain gsy2, active compounds read low 1.06 | S. cerevisiae deletion strains, locus YLR262C, strain YPT6 (second series), active compounds read low 1.08 | S. cerevisiae deletion strains, locus YLR262C, strain YPT6, active compounds read low 1.34 | S. cerevisiae deletion strains, locus YLR268W, strain sec22, active compounds read low 0.996 | S. cerevisiae deletion strains, locus YLR320W, strain mms22, active compounds read low 1.05 | S. cerevisiae deletion strains, locus YLR330W, strain CHS5, active compounds read low 1.04 | S. cerevisiae deletion strains, locus YLR342W, strain FKS1 (second series), active compounds read low 0.97 | S. cerevisiae deletion strains, locus YLR342W, strain FKS1, active compounds read low 1.05 | S. cerevisiae deletion strains, locus YLR357W, strain rsc2, active compounds read low 1.12 | S. cerevisiae deletion strains, locus YLR370C, strain arc18, active compounds read low 1.04 | S. cerevisiae deletion strains, locus YLR371W, strain rom2, active compounds read low 1 | S. cerevisiae deletion strains, locus YLR384C, strain iki3, active compounds read low 1.08 | S. cerevisiae deletion strains, locus YLR418C, strain cdc73, active compounds read low 0.959 | S. cerevisiae deletion strains, locus YML016C, strain PPZ1, active compounds read low 1.03 | S. cerevisiae deletion strains, locus YML032C, strain rad52, active compounds read low 1 | S. cerevisiae deletion strains, locus YML120C, strain ndi1, active compounds read low 1.07 | S. cerevisiae deletion strains, locus YML124C, strain tub3, active compounds read low 1.03 | S. cerevisiae deletion strains, locus YMR058W, strain fet3, active compounds read low 1.04 | S. cerevisiae deletion strains, locus YMR078C, strain ctf18, active compounds read low 1.06 | S. cerevisiae deletion strains, locus YMR125W, strain sto1, active compounds read low 1.08 | S. cerevisiae deletion strains, locus YMR129W, active compounds read low 1.07 | S. cerevisiae deletion strains, locus YMR205C, strain PFK2, active compounds read low 1.04 | S. cerevisiae deletion strains, locus YMR223W, strain ubp8, active compounds read low 0.996 | S. cerevisiae deletion strains, locus YMR307W, strain GAS1, active compounds read low 0.967 | S. cerevisiae deletion strains, locus YNL067W, strain RPL9B, active compounds read low 1.02 | S. cerevisiae deletion strains, locus YNL071W, strain lat1, active compounds read low 1.06 | S. cerevisiae deletion strains, locus YNL153C, strain GIM3, active compounds read low 1.04 | S. cerevisiae deletion strains, locus YNL183C, strain NPR1, active compounds read low 0.923 | S. cerevisiae deletion strains, locus YNL209W, strain ssb2, active compounds read low 1.07 | S. cerevisiae deletion strains, locus YNL233W, strain BNI4, active compounds read low 1.02 | S. cerevisiae deletion strains, locus YNL248C, strain rpa49, active compounds read low 1.05 | S. cerevisiae deletion strains, locus YNL250W, strain rad50, active compounds read low 0.997 | S. cerevisiae deletion strains, locus YNL271C, strain bni1, active compounds read low 0.996 | S. cerevisiae deletion strains, locus YNL298W, strain CLA4, active compounds read low 0.978 | S. cerevisiae deletion strains, locus YNL307C, strain MCK1, active compounds read low 1.05 | S. cerevisiae deletion strains, locus YNL322C, strain KRE1 (second series), active compounds read low 1.08 | S. cerevisiae deletion strains, locus YNL322C, strain KRE1, active compounds read low 1.02 | S. cerevisiae deletion strains, locus YNR049C, strain mso1, active compounds read low 1.07 | S. cerevisiae deletion strains, locus YNR052C, strain pop2, active compounds read low 1.01 | S. cerevisiae deletion strains, locus YOL006C, strain TOP1, active compounds read low 0.716 | S. cerevisiae deletion strains, locus YOL012C, strain htz1 1.09 | S. cerevisiae deletion strains, locus YOL147C, strain pex11, active compounds read low 1.02 | S. cerevisiae deletion strains, locus YOR001W, strain rrp6, active compounds read low 1.01 | S. cerevisiae deletion strains, locus YOR061W, strain CKA2, active compounds read low 1 | S. cerevisiae deletion strains, locus YOR069W, strain VPS5, active compounds read low 1.02 | S. cerevisiae deletion strains, locus YOR070C, strain gyp1, active compounds read low 1.06 | S. cerevisiae deletion strains, locus YOR080W, strain dia2, active compounds read low 1.06 | S. cerevisiae deletion strains, locus YOR083W, strain WHI5, active compounds read low 1.07 | S. cerevisiae deletion strains, locus YOR136W, strain idh2, active compounds read low 1.02 | S. cerevisiae deletion strains, locus YOR144C, strain elg1, active compounds read low 1.02 | S. cerevisiae deletion strains, locus YOR184W, strain ser1, active compounds read low 0.997 | S. cerevisiae deletion strains, locus YOR231W, strain MKK1, active compounds read low 0.963 | S. cerevisiae deletion strains, locus YOR265W, strain rbl2, active compounds read low 1.05 | S. cerevisiae deletion strains, locus YOR290C, strain snf2, active compounds read low 1.06 | S. cerevisiae deletion strains, locus YOR316C, strain cot1, active compounds read low 1.03 | S. cerevisiae deletion strains, locus YPL051W, strain arl3, active compounds read low 0.944 | S. cerevisiae deletion strains, locus YPL078C, strain atp4, active compounds read low 1.05 | S. cerevisiae deletion strains, locus YPL106C, strain sse1, active compounds read low 1.09 | S. cerevisiae deletion strains, locus YPL240C, strain hsp82, active compounds read low 1.06 | S. cerevisiae deletion strains, locus YPL256C, strain CLN2, active compounds read low 0.982 | S. cerevisiae deletion strains, locus YPR119W, strain clb2, active compounds read low 1.05 | S. cerevisiae deletion strains, locus YPR141C, strain kar3, active compounds read low 1.02 | S. cerevisiae deletion strains, locus YPR163C, strain tif3, active compounds read low 1.07 | S. cerevisiae deletion strains, locus YPR167C, strain met16, active compounds read low 1.02 | S. cerevisiae deletion strains, strain wtn01, active compounds read low 1.02 | S. cerevisiae strains, strain wild type, active compounds read low 1.01
active: S. cerevisiae deletion strains, locus YKL085W, strain MDH1 (second series), active compounds read low 1.28 [resistant] | S. cerevisiae deletion strains, locus YKL085W, strain MDH1, active compounds read low 1.28 [resistant] | S. cerevisiae deletion strains, locus YLL001W, strain dnm1, active compounds read low 1.1 [resistant] | S. cerevisiae deletion strains, locus YMR231W, strain pep5, active compounds read low 0.208 | S. cerevisiae deletion strains, locus YOR106W, strain vam3, active compounds read low 0.557 | S. cerevisiae deletion strains, locus YOR270C, strain vph1, active compounds read low 0.597
